Measured values reported in PubChem BioAssay AID1159580 (chemical genetic matrix, 2015).
Where “and” joins values, the source holds several entries; their conditions need not be identical. Equal values may be shown once. Out of some 5,500 compounds screened, about 2,000 (36%) were called active. Roughly 18% stayed inconclusive and do not appear here. Rule as the data show it: active = normalized growth mostly below about 0.91 (no sharp cut-off); inconclusive = no clear call, values can overlap the other calls; inactive = mostly above about 0.92. Some of the results follow.

Experiment: chemical genetic growth profiling, strain panel (AID 1159580);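 also: tested at 20 µM; growth read once vehicle control cultures reached saturation at 30 °C; 1 = growth at the plate median or of vehicle wells; lower values mean less growth of the strain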
Conditions: S. cerevisiae deletion strains, growth OD

Measured: normalized growth

CC1=C(/C=C/C(C)=C/C=C/C(C)=C/CO)C(C)(C)CCC1
inactive: locus YAL013W, strain DEP1, active compounds read low 1 | locus YAL021C, strain ccr4, active compounds read low 1.05 | locus YAL026C, strain drs2, active compounds read low 1.03 | locus YAL030W, strain snc1, active compounds read low 0.995 | locus YBL061C, strain skt5, active compounds read low 1.02 | locus YBR009C, strain hhf1, active compounds read low 0.961 | locus YBR021W, strain FUR4, active compounds read low 1.01 | locus YBR023C, strain chs3, active compounds read low 1.01 | locus YBR171W, strain sec66, active compounds read low 1.01 | locus YBR229C, strain ROT2, active compounds read low 0.969 | locus YBR231C, strain swc5, active compounds read low 0.983 | locus YBR279W, strain paf1, active compounds read low 1 | locus YCL011C, strain gbp2, active compounds read low 1.04 | locus YCL016C, strain dcc1, active compounds read low 1.04 | locus YCL029C, strain bik1, active compounds read low 1 | locus YCL061C, strain MRC1, active compounds read low 1.01 | locus YCL069W, strain vba3, active compounds read low 1.01 | locus YCR088W, strain abp1, active compounds read low 1.03 | locus YDL005C, strain med2, active compounds read low 1.02 | locus YDL035C, strain GPR1, active compounds read low 0.982 | locus YDL040C, strain nat1, active compounds read low 0.998 | locus YDL074C, strain BRE1, active compounds read low 0.938 | locus YDL101C, strain DUN1, active compounds read low 0.977 | locus YDL134C, strain PPH21, active compounds read low 1.02 | locus YDL185W, strain tfp1, active compounds read low 0.997 | locus YDL192W, strain arf1, active compounds read low 1 | locus YDR001C, strain nth1, active compounds read low 1.01 | locus YDR069C, strain doa4, active compounds read low 1.04 | locus YDR101C, strain arx1, active compounds read low 0.993 | locus YDR137W, strain rgp1, active compounds read low 1.03 | locus YDR150W, strain NUM1, active compounds read low 1 | locus YDR159W, strain sac3, active compounds read low 0.968 | locus YDR162C, strain NBP2, active compounds read low 0.993 | locus YDR195W, strain ref2 0.988 | locus YDR297W, strain sur2, active compounds read low 1 | locus YDR318W, strain mcm21, active compounds read low 1 | locus YDR334W, strain swr1, active compounds read low 1.02 | locus YDR335W, strain msn5, active compounds read low 1.02 | locus YDR388W, active compounds read low 1 | locus YDR392W, strain spt3, active compounds read low 0.965 | locus YDR502C, strain sam2, active compounds read low 1 | locus YEL003W, strain gim4, active compounds read low 1 | locus YEL037C, strain rad23, active compounds read low 1 | locus YEL061C, strain CIN8 (second series), active compounds read low 1.01 | locus YEL061C, strain CIN8, active compounds read low 0.992 | locus YER015W, strain faa2, active compounds read low 1.01 | locus YER016W, strain bim1, active compounds read low 1.06 | locus YER110C, active compounds read low 0.999 | locus YER111C, strain swi4, active compounds read low 1 | locus YER155C, strain BEM2 (second series), active compounds read low 1.07 | locus YER155C, strain BEM2, active compounds read low 1.01 | locus YER167W, strain BCK2, active compounds read low 1 | locus YFR010W, strain ubp6, active compounds read low 0.988 | locus YGL078C, strain dbp3, active compounds read low 1.01 | locus YGL086W, strain mad1, active compounds read low 0.983 | locus YGL167C, strain pmr1, active compounds read low 1.01 | locus YGL173C, strain kem1, active compounds read low 0.971 | locus YGL227W, strain vid30, active compounds read low 1 | locus YGL240W, strain doc1, active compounds read low 1.01 | locus YGL248W, strain PDE1, active compounds read low 0.965 | locus YGL253W, strain hxk2, active compounds read low 0.993 | locus YGR078C, strain PAC10, active compounds read low 0.967 | locus YGR135W, strain pre9, active compounds read low 1 | locus YGR252W, strain gcn5, active compounds read low 0.985 | locus YHR013C, strain ard1, active compounds read low 1.04 | locus YHR027C, strain rpn1, active compounds read low 1.01 | locus YHR030C, strain SLT2, active compounds read low 1.01 and 0.999 | locus YHR079C, strain IRE1 (second series), active compounds read low 1.01 | locus YHR079C, strain IRE1, active compounds read low 1.04 | locus YHR094C, strain hxt1, active compounds read low 1.01 | locus YHR129C, strain ARP1, active compounds read low 1.01 | locus YHR142W, strain chs7, active compounds read low 1 | locus YHR200W, strain rpn10, active compounds read low 1 | locus YIL066C, strain RNR3, active compounds read low 0.964 | locus YIL073C, strain SPO22, active compounds read low 1.01 | locus YIL125W, strain kgd1, active compounds read low 0.995 | locus YIR030C, strain dcg1, active compounds read low 0.998 | locus YJL092W, strain hpr5, active compounds read low 1 | locus YJL095W, strain BCK1 (second series), active compounds read low 1 | locus YJL095W, strain BCK1, active compounds read low 0.924 and 1.01 | locus YJL115W, strain asf1, active compounds read low 1.01 | locus YJL129C, strain trk1, active compounds read low 0.985 | locus YJL134W, strain LCB3, active compounds read low 1.01 | locus YJL154C, strain vps35, active compounds read low 1.02 | locus YJL164C, strain tpk1, active compounds read low 0.993 | locus YJL166W, strain qcr8, active compounds read low 0.967 | locus YJL168C, strain set2, active compounds read low 0.997 | locus YJL187C, strain SWE1 (second series), active compounds read low 0.96
